# Results filed as inconclusive are left out. Entries that show only a call come without a potency. Activity calls are given as the source filed them. Unless noted, the call rests on the fitted dose curve.
# Experiments:
# [1] = Nuclear factor erythroid 2-related factor 2/antioxidant responsive element (Nrf2/ARE) small molecule agonists: qHTS cell viability counter screen in human keratinocytes (AID 1919968; active means well fitted curve in the direction sought with a large enough effect in the repeat runs; an effect the other way counts as inactive or inconclusive; further: nearly all actives have a fitted effect of over 55% in size; further: potency means the concentration at half of the fitted maximal effect)
# How it was run: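 KeratinoSens cells (HaCaT keratinocytes stably carrying an ARE-luciferase reporter) were seeded at 1,500 cells/well and rested 5 h at 37 C/5% CO2. They were then exposed to compounds in DMSO for 23 h. Viability was read by CellTiter-Fluor fluorescence after 1 h.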
# [2] = Nuclear factor erythroid 2-related factor 2/antioxidant responsive element (Nrf2/ARE) small molecule agonists: luciferase reporter gene qHTS assay in human keratinocytes (AID 1919969); further: nearly all actives have a fitted effect of over 35% in size
# [3] = target: Gonadotropin-releasing hormone receptor (Homo sapiens) (UniProt P30968); assay: Human gonadotropin-releasing hormone receptor (GnRHR) small molecule agonists, calcium flux assay in GnRHR-HEK293 cells (AID 1920063); further: nearly all actives have a fitted effect of over 35% in size; further: potency means the concentration at half of the fitted maximal effect
# Sequence of Gonadotropin-releasing hormone receptor (Homo sapiens) (P30968 whole entry, looked up): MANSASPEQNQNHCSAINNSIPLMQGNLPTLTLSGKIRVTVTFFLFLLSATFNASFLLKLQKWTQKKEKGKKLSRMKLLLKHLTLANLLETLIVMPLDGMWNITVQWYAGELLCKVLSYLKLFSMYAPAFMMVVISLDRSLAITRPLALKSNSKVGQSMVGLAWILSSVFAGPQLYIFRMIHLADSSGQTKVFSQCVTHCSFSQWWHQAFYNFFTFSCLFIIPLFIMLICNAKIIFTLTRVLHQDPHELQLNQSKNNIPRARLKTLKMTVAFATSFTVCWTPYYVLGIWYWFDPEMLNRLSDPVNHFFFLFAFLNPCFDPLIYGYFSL
# How it was run: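 HEK293 cells stably expressing human GnRHR were plated 18 h at 37 °C, loaded with calcium dye 1 h at 37 °C, then given compound in agonist mode; fluorescence (Ex/Em 480/540) read kinetically for 3 min at 1 s intervals.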
# [4] = target: KiSS-1 receptor (Homo sapiens) (UniProt Q969F8); assay: Human kisspeptin (KISS1R) small molecule agonists, calcium flux assay in KISS1R-HEK293 cells (AID 1920064; active means well fitted curve in the direction sought with a large enough effect in the repeat runs; an effect the other way counts as inactive or inconclusive)
# Sequence of KiSS-1 receptor (Homo sapiens) (Q969F8 whole entry, looked up): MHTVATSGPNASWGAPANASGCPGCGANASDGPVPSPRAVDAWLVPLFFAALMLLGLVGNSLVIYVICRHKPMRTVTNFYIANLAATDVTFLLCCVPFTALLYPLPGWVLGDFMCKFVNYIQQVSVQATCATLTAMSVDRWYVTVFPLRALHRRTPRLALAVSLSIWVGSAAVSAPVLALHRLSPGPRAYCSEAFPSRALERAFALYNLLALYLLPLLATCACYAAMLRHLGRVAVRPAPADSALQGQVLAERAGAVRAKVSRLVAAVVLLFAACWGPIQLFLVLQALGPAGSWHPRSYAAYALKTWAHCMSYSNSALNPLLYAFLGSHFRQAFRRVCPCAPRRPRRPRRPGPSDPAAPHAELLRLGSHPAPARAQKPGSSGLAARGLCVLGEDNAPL
# How it was run: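 HEK293 cells stably expressing human KISS1R were plated 18 h at 37 °C, loaded with calcium dye for 1 h at 37 °C, then given compound by pin tool. Fluorescence (Ex/Em 480/540) was read kinetically for 3 min.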
# [5] = G protein-coupled receptor (GPCR) small molecule agonists, calcium flux assay: HEK293 wild type cell line counter screen (AID 1920065)
# How it was run: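 Cells were plated and cultured 18 h at 37 C/5% CO2, then loaded with calcium dye for 1 h at 37 C. Compounds in DMSO were pin-transferred in agonist mode, and fluorescence (Ex/Em 480/540) was read kinetically for 3 min at 1 s intervals.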
# [6] = p53 small molecule agonists, cell-based qHTS assay with human liver microsomes (AID 1963577);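 further: p53 response element beta-lactamase reporter cells with liver microsomes plus NADPH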
# How it was run: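 HLM-supplemented p53RE-bla reporter assay: 16 h compound exposure at 37 C, microsomes and NADPH each 0.5 mg/mL final, read by fluorescence intensity.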
# [7] = p53 small molecule agonists, cell-based qHTS assay with rat liver microsomes (AID 1963578)
# How it was run: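 Quantitative HTS of the Tox21 10K library: p53RE-bla cells, rat liver microsomes plus NADPH at 0.5 mg/mL final each, 16 h at 37 C, beta-lactamase fluorescence detection.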
# [8] = p53 small molecule agonists, cell-based qHTS assay with human liver microsomes: qHTS cell viability counter screen (AID 1963579); further: nearly all actives have a fitted effect of over 45% in size; further: potency means the concentration at half of the fitted maximal effect
# How it was run: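 Viability of p53RE-bla cells is measured as CellTiter-Glo luminescence following a 16 h, 37 C incubation with compound, liver microsomes from human donors and NADPH.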
# [9] = p53 small molecule agonists, cell-based qHTS assay with rat liver microsomes: qHTS cell viability counter screen (AID 1963580); further: nearly all actives have a fitted effect of over 45% in size; further: potency means the concentration at half of the fitted maximal effect
# How it was run: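 In HCT-116 cells carrying a p53 response element-bla reporter, compounds were metabolically activated in situ by rat liver microsomes with NADPH over 16 h. Cell ATP content then served as the cytotoxicity measure.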
# [10] = p53 small molecule agonists, cell-based qHTS assay (AID 1963582; active means well fitted activation curve with a large enough effect in the signal ratio in the repeat runs, not every such curve was filed as active; the % refers to the signal ratio)
# How it was run: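 p53RE-bla beta-lactamase reporter cells rested 5 h at 37 C/5% CO2, then received compounds in DMSO by pin transfer and were incubated 16 h at 37 C. LiveBLAzer B/G FRET substrate was loaded for 2 h at room temperature before fluorescence reading.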
# [11] = target: 5-hydroxytryptamine receptor 2A (Homo sapiens) (UniProt P28223); assay: 5-hydroxytryptamine receptor 2A (HTR2A) small molecule antagonists, cell-based qHTS assay (AID 1963586); further: nearly all actives have a fitted effect of over 45% in size
# Sequence of 5-hydroxytryptamine receptor 2A (Homo sapiens) (P28223 whole entry, looked up): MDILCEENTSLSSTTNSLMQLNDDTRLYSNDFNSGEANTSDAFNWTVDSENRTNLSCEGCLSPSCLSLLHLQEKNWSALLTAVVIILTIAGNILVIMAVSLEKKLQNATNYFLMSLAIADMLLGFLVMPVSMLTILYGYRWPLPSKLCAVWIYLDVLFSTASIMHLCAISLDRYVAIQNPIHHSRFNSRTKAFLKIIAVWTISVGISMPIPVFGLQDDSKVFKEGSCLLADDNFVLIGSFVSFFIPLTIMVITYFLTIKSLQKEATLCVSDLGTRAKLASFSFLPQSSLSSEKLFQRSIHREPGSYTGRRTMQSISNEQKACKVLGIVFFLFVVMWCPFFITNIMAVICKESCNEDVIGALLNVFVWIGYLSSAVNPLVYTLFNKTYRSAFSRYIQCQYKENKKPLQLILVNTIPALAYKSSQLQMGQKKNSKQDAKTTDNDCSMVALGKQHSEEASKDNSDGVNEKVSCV
# How it was run: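 Antagonist-mode intracellular calcium assay: DOI (4 nM) added after 5 min compound pre-incubation at room temperature to dye-loaded HTR2A-CHO cells. Fluorescence followed for 3 min, sampled every second.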
# [12] = target: 5-hydroxytryptamine receptor 2A (Homo sapiens) (UniProt P28223); assay: 5-hydroxytryptamine receptor 2A (HTR2A) small molecule agonists, cell-based qHTS assay (AID 1963587); further: nearly all actives have a fitted effect of over 30% in size; further: potency means the concentration at half of the fitted maximal effect
# How it was run: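 HTR2A-CHO cells, plated 18 h at 37 C/5% CO2, dye-loaded 1 h at 37 C; compounds in DMSO added by pin tool (agonist mode). Intracellular calcium flux read as kinetic fluorescence on FDSS over 2 min at 1 s intervals.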
# [13] = target: Muscarinic acetylcholine receptor M1 (Homo sapiens) (UniProt P11229); assay: Cholinergic receptor muscarinic 1 (CHRM1) small molecule agonists, cell-based qHTS assay (AID 1963589); further: nearly all actives have a fitted effect of over 35% in size; further: potency means the concentration at half of the fitted maximal effect
# Sequence of Muscarinic acetylcholine receptor M1 (Homo sapiens) (P11229 whole entry, looked up): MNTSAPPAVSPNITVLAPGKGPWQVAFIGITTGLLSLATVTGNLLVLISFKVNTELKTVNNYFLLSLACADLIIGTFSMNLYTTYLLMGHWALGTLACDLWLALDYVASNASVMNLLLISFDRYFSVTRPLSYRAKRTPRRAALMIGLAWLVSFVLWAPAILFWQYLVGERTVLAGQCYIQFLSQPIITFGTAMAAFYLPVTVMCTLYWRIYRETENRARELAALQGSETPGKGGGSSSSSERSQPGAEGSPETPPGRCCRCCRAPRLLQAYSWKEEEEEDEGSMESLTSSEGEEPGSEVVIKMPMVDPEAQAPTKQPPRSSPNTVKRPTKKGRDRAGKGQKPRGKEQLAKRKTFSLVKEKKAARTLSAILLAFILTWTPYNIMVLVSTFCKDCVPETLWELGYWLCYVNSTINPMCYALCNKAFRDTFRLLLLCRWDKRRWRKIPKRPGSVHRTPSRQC
# How it was run: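 CHO cells stably expressing human CHRM1, seeded 18 h at 37 C/5% CO2, dye-loaded 1 h at 37 C, then given compound in agonist mode; intracellular calcium fluorescence read kinetically at 1 s intervals. Fifteen concentrations, three independent runs.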
# [14] = cAMP Responsive Elements (CRE) small molecule agonists, cell-based qHTS assay (AID 1963590)
# How it was run: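 CRE-bla HEK 293T cells in DMEM with 10% dialyzed FBS, NEAA, pyruvate and 25 mM HEPES were plated 18 h at 37 C/5% CO2, then exposed to compounds in DMSO for 3 h before LiveBLAzer B/G FRET substrate addition.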
# [15] = target: Beta-2 adrenergic receptor (Homo sapiens) (UniProt P07550); assay: Adrenergic beta2 receptor (ADRB2) small molecule antagonists, cell-based qHTS assay (AID 1963592); further: nearly all actives have a fitted effect of over 50% in size; further: potency means the concentration at half of the fitted maximal effect
# Sequence of Beta-2 adrenergic receptor (Homo sapiens) (P07550 whole entry, looked up): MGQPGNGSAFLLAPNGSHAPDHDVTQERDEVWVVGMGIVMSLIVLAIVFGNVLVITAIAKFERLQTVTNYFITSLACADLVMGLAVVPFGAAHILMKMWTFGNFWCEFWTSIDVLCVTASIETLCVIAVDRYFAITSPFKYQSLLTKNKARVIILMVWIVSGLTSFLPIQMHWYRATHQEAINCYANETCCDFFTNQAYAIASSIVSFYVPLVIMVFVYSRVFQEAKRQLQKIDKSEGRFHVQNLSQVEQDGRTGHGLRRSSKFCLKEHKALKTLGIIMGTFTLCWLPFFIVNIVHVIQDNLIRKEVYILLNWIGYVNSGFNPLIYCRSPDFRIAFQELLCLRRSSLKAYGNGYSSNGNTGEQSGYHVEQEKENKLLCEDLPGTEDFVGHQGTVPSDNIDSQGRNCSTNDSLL
# How it was run: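 Cells (CHO, stable ADRB2 overexpression) incubated 18-20hr at 37C; compounds added from DMSO; agonist mix (1nM isoproterenol, 100uM IBMX, 25uM Ro-20-1724) added; 0.5hr RT; d2-cAMP and anti-cAMP-cryptate added; 1hr RT; 665/615 nm read.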
# [16] = target: D(2) dopamine receptor (Homo sapiens) (UniProt P14416); assay: Dopamine D2 receptor (DRD2) small molecule agonists, cell-based qHTS assay (AID 1963594); further: nearly all actives have a fitted effect of over 35% in size
# Sequence of D(2) dopamine receptor (Homo sapiens) (P14416 whole entry, looked up): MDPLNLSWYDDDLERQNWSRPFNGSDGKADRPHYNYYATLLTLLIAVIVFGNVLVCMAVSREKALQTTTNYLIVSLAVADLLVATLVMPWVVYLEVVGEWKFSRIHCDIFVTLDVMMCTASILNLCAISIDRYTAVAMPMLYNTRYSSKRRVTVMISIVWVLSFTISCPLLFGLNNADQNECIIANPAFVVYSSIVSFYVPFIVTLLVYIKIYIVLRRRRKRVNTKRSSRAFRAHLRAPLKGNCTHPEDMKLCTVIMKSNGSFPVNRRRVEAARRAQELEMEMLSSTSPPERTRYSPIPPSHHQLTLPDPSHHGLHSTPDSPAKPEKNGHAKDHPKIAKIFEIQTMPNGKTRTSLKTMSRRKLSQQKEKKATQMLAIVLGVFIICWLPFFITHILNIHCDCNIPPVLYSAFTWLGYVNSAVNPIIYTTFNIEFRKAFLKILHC
# How it was run: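 HEK293 cells stably expressing DRD2 were cultured 24 h at 37 C, then given Ro20-1724 (0.1 mM final) and compounds for 10 min at room temperature. NKH477 (200nM) was then added for 30 min. cAMP was read by HTRF.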
# [17] = target: D(2) dopamine receptor (Homo sapiens) (UniProt P14416); assay: Dopamine D2 receptor (DRD2) small molecule antagonists, cell-based qHTS assay (AID 1963595; active means well fitted inhibition curve with a large enough effect in the signal ratio in the repeat runs, with a control signal flat; the % refers to the signal ratio; further: potency means the concentration at half of the fitted maximal effect)
# How it was run: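 HEK293 cells stably expressing DRD2 were preincubated with 0.1 mM Ro20-1724, then with compound for 10 min at room temperature. Cells were stimulated with 200 nM NKH477 plus 12 nM quinpirole for 30 min, and cAMP was read by HTRF.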
# [18] = p53 small molecule agonists, cell-based qHTS assay: qHTS cell viability counter screen (AID 1963581); further: nearly all actives have a fitted effect of over 45% in size; further: potency means the concentration at half of the fitted maximal effect
# How it was run: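 p53RE-bla HCT-116 cells were exposed to compounds for 16 h at 37 C; after the beta-lactamase FRET read in the same wells, CellTiter-Glo was added and luminescence (intracellular ATP) read after 30 min at room temperature.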
# [19] = target: Muscarinic acetylcholine receptor M1 (Homo sapiens) (UniProt P11229); assay: Cholinergic receptor muscarinic 1 (CHRM1) small molecule antagonists, cell-based qHTS assay (AID 1963588); further: nearly all actives have a fitted effect of over 40% in size; further: potency means the concentration at half of the fitted maximal effect
# How it was run: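 CHRM1-CHO calcium-flux assay, antagonist mode. Cells were seeded 18 h, dye-loaded 1 h at 37 C and given compound for 5 min at RT, then acetylcholine was added at 50nM. FDSS fluorescence was read 3 min; 15 concentrations, three runs.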
# [20] = cAMP Responsive Elements (CRE) small molecule antagonists, cell-based qHTS assay (AID 1963591; active means well fitted inhibition curve with a large enough effect in the signal ratio in the repeat runs, not every such curve was filed as active; the % refers to the signal ratio)
# How it was run: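 CRE-bla HEK293T cells were plated 18 h at 37 °C/5% CO2, pinned with compound in DMSO, then stimulated with NKH477 at 0.25 uM final for 3 h. LiveBLAzer B/G FRET substrate was added and plates incubated 2 h at room temperature.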
Compound,Potency [1],Potency [2],Potency [3],Potency [4],Potency [5],Potency [6],Potency [7],Potency [8],Potency [9],Potency [10],Potency [11],Potency [12],Potency [13],Potency [14],Potency [15],Potency [16],Potency [17],Potency [18],Potency [19],Potency [20]
Oc1ccccc1Br,inactive,inactive,inactive,inactive,inactive,inactive,inactive,inactive,inactive,inactive,inactive,inactive,inactive,inactive,inactive,inactive,inactive,,,
CC[C@H](C)[C@H]1O[C@]2(C=C[C@@H]1C)C[C@@H]1C[C@@H](C/C=C(\C)[C@@H](O[C@H]3C[C@H](OC)[C@@H](O[C@H]4C[C@H](OC)[C@@H](NC)[C@H](C)O4)[C@H](C)O3)[C@@H](C)/C=C/C=C3\CO[C@@H]4[C@H](O)C(C)=C[C@@H](C(=O)O1)[C@]34O)O2,9.69 µM (active),inactive,11 µM (active),inactive,inactive,inactive,inactive,28.9 µM (active),14.5 µM (active),,inactive,38.9 µM (active),38.9 µM (active),,43.3 µM (active),inactive,13.7 µM (active),10.2 µM (active),23.7 µM (active),
CCCCOC(=O)[C@@H](C)Oc1ccc(Oc2ccc(C#N)cc2F)cc1,inactive,inactive,inactive,inactive,inactive,inactive,inactive,inactive,inactive,,inactive,inactive,inactive,,inactive,inactive,inactive,inactive,1.66 µM (active),
O=C(NC(=O)c1c(F)cccc1F)Nc1ccc(Oc2ccc(C(F)(F)F)cc2Cl)cc1F,inactive,inactive,inactive,inactive,inactive,inactive,inactive,inactive,inactive,,,inactive,inactive,,inactive,inactive,,inactive,inactive,
CCCCC(=O)Cl,inactive,inactive,inactive,inactive,inactive,inactive,inactive,inactive,inactive,inactive,,inactive,inactive,,inactive,inactive,inactive,,inactive,inactive
Nc1ccccc1-c1ccccc1,inactive,inactive,inactive,inactive,inactive,inactive,inactive,inactive,inactive,,,inactive,inactive,,inactive,inactive,inactive,inactive,inactive,
COC1=CC(=O)O[C@@H](CCc2ccccc2)C1,inactive,inactive,inactive,inactive,inactive,inactive,inactive,inactive,inactive,,,inactive,inactive,,inactive,,inactive,inactive,inactive,inactive

# Reference: PubChem BioAssay (Tox21)
